Measured values as given in the OligoGym collection.

These sequences were tested against DDB2 (assay: pooled miR-30 sensor sort-seq; sequence = guide strand). Settings: shRNA.
Further: reference of the scale not given here.

Sequence | sensor-assay potency score (higher = more potent)
TTCGGCTACTAGCAGACACATC | -1.25
TTTGAAATTAGGATCTGGGTAT | -0.00871
TCGAACACGTCGATCGTCCTCA | -0.285
TAGAGCTGACACATCATCTTCC | 0.382
TTTTGAAATTAGGATCTGGGTA | -0.102
TGAGTTTCCATCGAACACGTCG | 0.1
TAAAGTCTTGCAGCCTAGTTGT | -0.222
TTTAACAAATCGCCACCTCTGC | -0.868
TCAAATAACTGCTTGATCCCTC | 0.323
TTGATGGTGTCTGAGCTGGCAA | -1.17
TAAACTCGGATCTCGCTCTTCT | 0.0905
TGACACATCATCTTCCCTGAGT | 0.0365
AACTCGGATCTCGCTCTTCTGG | -1.5

What follows are sequences tested against DDX28 in the same assay as above. Settings: shRNA.

Sequence | sensor-assay potency score (higher = more potent)
TAGTCCTGGAAGACTTCTCCTT | -1.12
TAATCTTGCAGCGTTGGGGGGA | -0.579
TAGCTGAGAGTCTTGCCACTGC | -0.373
TTGGATTTTGTGGTCATCCAGA | -0.675
TTGACAACCAGCTCCACACCAG | -0.162
TATGTCTCGGGAGCTCTTCTGG | -0.986
ATAATTGACAACCAGCTCCACA | -0.971
TCATCCAACACCAAGAAGGAGA | -0.925
TTCCAGGAAGCTTTCATCCAGC | -0.626
TAGTGCGTGCAGCACACGGGGC | -1.65
TTCTGCTCTGTCACGATGCTTG | -0.667
TTCGTCGGGACTGCGGACCGTG | -0.386

These sequences were tested against DDX49 in the same assay as above. Settings: shRNA.

Sequence | sensor-assay potency score (higher = more potent)
TCGTACTGTGTCACCAGCGTGA | -0.48
TCTGTTGCGATCAGGATCCGGT | 0.242
TTTGATCTCACACTCTCTTCGC | -0.199
TTGTGGTTGATGACCACCTGTA | -0.316
TTGATCTCACACTCTCTTCGCA | -0.0453
TCATCCATCACCAGGAAGCGGA | -1.17
TTCTTCTTGATCTGCTCCTCGA | -0.688
TTGATGACCACCTGTACCGTAG | -0.168
TGATCTCACACTCTCTTCGCAC | -1.01
TCTTTCTGCTTCATCATGGAGT | -0.0519
TTGATCTGCTCCTCGATGGCGT | 0.0961
TAGATGCTGGACTTGAACTTGG | -0.112

These sequences were tested against DEF6 in the same assay as above. Settings: shRNA.

Sequence | sensor-assay potency score (higher = more potent)
TTGTGTAGGGACGTCTTCCCCT | -0.678
TTAGGGAGGAGTCACGGTGGGC | -1.27
TGACCGGACGCTTATCTCCAGG | -1.34
